Results on 8 molecules are retold here after PubChem BioAssay (NCI).

Some test systems named below: HCT-15 colon; HT29 colon; SNB-75 CNS; SNB-19 CNS; U251 CNS; PC-3 prostate; SK-MEL-5 melanoma; UACC-62 melanoma; LOX IMVI melanoma; SK-MEL-28 melanoma; SK-MEL-2 melanoma; EKVX NSCLC; SN12C renal; UO-31 renal; TK-10 renal; ACHN renal; CAKI-1 renal; A498 renal; CCRF-CEM leukemia; MOLT-4 leukemia.
Holding throughout (experiment): NCI-60 one-dose screen, 48 h (100 = growth as untreated, 0 = no growth, -100 = all killed)
Common to all, as to conditions: 10 µM unless noted

SMILES strings stand for the structures. This is part of a sample that, as a whole, favours compounds with a hit. Of some 83,000 tested, about 20% had one in any assay.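 Results are percent growth after 48 hours of single-concentration exposure. 100 means growth as in untreated cells, lower positive values show inhibition; negative values down to -100 show cell death.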 Values without a mark were called inactive. Calls of active or inactive are those of the source. Rule for the calls: active = growth percent below 10; inactive = the rest.

Turning to `COc1ccc(-c2nc3sccn3c2/C=C/C(=O)c2ccc3c(c2)OCO3)cc1`, the growth was 59.3% with HCT-15 colon; 85% in the test with HT29 colon; 72.3% with SNB-75 CNS; 80.6% in the test on SNB-19 CNS; 55.1% in the test on U251 CNS; 58.6% with PC-3 prostate. Moreover, the growth was 78.7% in the test on SK-MEL-5 melanoma; 57.2% in the test with UACC-62 melanoma; 38.4% with LOX IMVI melanoma; 105% in the test with SK-MEL-28 melanoma; 87.4% with SK-MEL-2 melanoma; 85.4% in the test with EKVX NSCLC. The growth with SN12C renal was 86.1%; with UO-31 renal, 73.5%; in the test with TK-10 renal, 119%; in the test with ACHN renal, 73.3%; with CAKI-1 renal it was 78.3%; in the test with A498 renal it was 113%. Besides, the results for the growth with CCRF-CEM leukemia and in the test with MOLT-4 leukemia were 18.3% and 37.3%, respectively.
As to `COC(=O)N[C@H]1CCc2c(Cl)c(OC)c(OC)c(OC)c2-c2ccc(SC)c(=O)cc21`, the growth with HCT-15 colon was 9.73% (active); with HT29 colon it was 13%; in the test with SNB-75 CNS it was 28%; in the test with SNB-19 CNS it was 26.3%; with U251 CNS, 21.5%; in the test on PC-3 prostate it was 21.1%. Further, the growth was -37.4% (active) in the test on SK-MEL-5 melanoma; 36.9% in the test with UACC-62 melanoma; 13.3% with LOX IMVI melanoma; 60.8% with SK-MEL-28 melanoma; 42.4% in the test with SK-MEL-2 melanoma; 47.8% in the test with EKVX NSCLC. The growth in the test with SN12C renal was 21.1%; in the test with UO-31 renal it was 22.7%; with TK-10 renal it was 45.9%; with ACHN renal it was 30.9%; with CAKI-1 renal it was 15.1%; with CCRF-CEM leukemia it was 1.53% (active). In the test on MOLT-4 leukemia, the growth is 3.99% (active).
As to `Cc1cnc(C(=O)Nc2nc3ccc(S(=O)(=O)Nc4ccc(C(C)(C)C)cc4)cc3[nH]2)cn1`, the growth in the test on HCT-15 colon is 18%; in the test with HT29 colon it was 12.8%; in the test with SNB-75 CNS, 5.59% (active); in the test with SNB-19 CNS, 31.6%; in the test with U251 CNS, 18.9%; with PC-3 prostate, 20.8%. For the same molecule, the growth with SK-MEL-5 melanoma was 10.9%; in the test on UACC-62 melanoma it was 40.2%; in the test with LOX IMVI melanoma, 42.3%; with SK-MEL-28 melanoma, 35.8%; in the test on SK-MEL-2 melanoma, 51.1%; with EKVX NSCLC, 51%. Besides, the growth in the test with SN12C renal is 43.7%; in the test with UO-31 renal it was 40.4%; in the test with TK-10 renal, 43.4%; in the test with ACHN renal it was 49.6%; in the test on CAKI-1 renal it was 27.3%; with CCRF-CEM leukemia, 10.8%. For the same molecule, in the test with MOLT-4 leukemia, the growth is 21.5%.
For the molecule `CC(=O)N1N=C(c2ccc(-n3ccc(C(F)(F)F)n3)c(F)c2)CC1c1ccc[nH]1` (stereo not drawn), the growth is 98.8% in the test with HCT-15 colon; 102% in the test on HT29 colon; 103% with SNB-75 CNS; 100% in the test on SNB-19 CNS; 99.3% with U251 CNS; 96.7% with PC-3 prostate. The growth in the test with SK-MEL-5 melanoma is 97.7%; in the test with UACC-62 melanoma it was 90.7%; with LOX IMVI melanoma, 98.1%; with SK-MEL-28 melanoma it was 105%; in the test on SK-MEL-2 melanoma it was 94%; in the test with EKVX NSCLC, 102%. The growth in the test on SN12C renal was 102%; in the test with UO-31 renal, 92.7%; with TK-10 renal it was 108%; in the test with ACHN renal, 109%; in the test on CAKI-1 renal, 95.4%; in the test on CCRF-CEM leukemia, 93.7%. Further, the growth in the test with MOLT-4 leukemia is 85.6%.
As to `O=C(CCN1CCCC1)Nc1ccc2c(Nc3ccc(F)cc3)c3ccccc3nc2c1`, the growth is -31.9% (active) with HCT-15 colon; 4.15% (active) with HT29 colon; 16.3% with SNB-75 CNS; 13.8% in the test on SNB-19 CNS; -42.1% (active) in the test on U251 CNS; 8.99% (active) with PC-3 prostate. In addition, the growth with SK-MEL-5 melanoma was 33.9%; in the test on UACC-62 melanoma, 21.5%; in the test with LOX IMVI melanoma, -61.2% (active); in the test on SK-MEL-28 melanoma, -40.8% (active); in the test with SK-MEL-2 melanoma it was 49%; with EKVX NSCLC, 47.5%. In addition, the growth with SN12C renal was 9.14% (active); in the test with UO-31 renal, -89.1% (active); with TK-10 renal it was -20.1% (active); with ACHN renal it was -13.3% (active); with CAKI-1 renal it was -75.9% (active); in the test on CCRF-CEM leukemia, -17.8% (active). Further, the growth in the test on MOLT-4 leukemia was -9.71% (active).
In the case of `O=C(c1ccccc1)N1N=C(c2ccc(-n3ccc(C(F)(F)F)n3)c(F)c2)CC1c1ccc[nH]1` (stereo not drawn), the growth in the test on HCT-15 colon was 100%; in the test on HT29 colon, 98.8%; in the test with SNB-75 CNS, 98.4%; with SNB-19 CNS, 99.1%; in the test on U251 CNS, 98.5%; with PC-3 prostate, 101%. Moreover, the growth was 103% in the test with SK-MEL-5 melanoma; 101% in the test with UACC-62 melanoma; 101% in the test on LOX IMVI melanoma; 111% in the test on SK-MEL-28 melanoma; 102% in the test with SK-MEL-2 melanoma; 100% in the test on EKVX NSCLC. The growth was 101% in the test with SN12C renal; 90.4% in the test with UO-31 renal; 99.2% with TK-10 renal; 110% in the test with ACHN renal; 98.3% in the test on CAKI-1 renal; 105% in the test on CCRF-CEM leukemia. Besides, the growth with MOLT-4 leukemia is 98.8%.
`NC(=O)Nc1ccc(-n2cnc3cc(-c4ccc(O)cc4)ccc32)cc1`: the growth is 97.8% in the test on HCT-15 colon; -7.1% (active) in the test with HT29 colon; 102% in the test with SNB-75 CNS; 98.7% with SNB-19 CNS; 83.4% in the test with U251 CNS; 96% in the test on PC-3 prostate. The growth in the test with SK-MEL-5 melanoma was 85.9%; in the test on UACC-62 melanoma, 108%; with LOX IMVI melanoma it was 104%; in the test on SK-MEL-28 melanoma, 100%; in the test on SK-MEL-2 melanoma, 116%; in the test with EKVX NSCLC it was 112%. In addition, the growth in the test on SN12C renal is 94%; in the test with UO-31 renal it was 87.2%; in the test with TK-10 renal it was 121%; in the test with ACHN renal, 92%; in the test on CAKI-1 renal it was 95.2%; in the test with CCRF-CEM leukemia, 94.5%. Moreover, in the test on MOLT-4 leukemia, the growth is 84.9%.
Consider `Cc1ccc(-n2cc(-c3ccccc3)c3c2N=NN2CCN=C32)cc1`, for which the growth in the test on HCT-15 colon was 101%; in the test on HT29 colon it was 110%; in the test with SNB-75 CNS it was 72.1%; in the test on SNB-19 CNS, 92.2%; in the test on U251 CNS, 99.1%; with PC-3 prostate it was 86.4%. Also, the growth with SK-MEL-5 melanoma was 99.1%; with UACC-62 melanoma, 82.3%; with LOX IMVI melanoma, 97.7%; in the test on SK-MEL-28 melanoma, 109%; in the test on SK-MEL-2 melanoma it was 103%; in the test on EKVX NSCLC, 87.5%. Also, the growth is 96% with SN12C renal; 74.5% in the test on UO-31 renal; 141% with TK-10 renal; 105% in the test with ACHN renal; 68.7% with CAKI-1 renal; 101% in the test with CCRF-CEM leukemia. In addition, in the test with MOLT-4 leukemia, the growth is 97.3%.
